Assay outcomes as filed in PubChem.
Rows were chosen to be rich in hits. Some 20% of all compounds tested hit in one or more screens of this group.
Pf growth 96h = P. falciparum growth inhibition at 96 hour, primary screen for plastid delayed-death inhibitors | P. falciparum luciferase reporter growth, 96 h | Potency, µM (doses to about 28.7 µM), inactives show top-dose activity change, negative = inhibition, hits mostly inhibitors | 6.9% of 320,000 active; note: potency is the fitted concentration of half-maximal effect; % is set by controls: 0 for no effect and ±100 for the full control effect
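Delayed-death screen, second-generation endpoint: infected erythrocytes, 2% hematocrit, 0.05% parasitemia final; 96 hours at 37 C, 5% CO2; luciferase detection reagent; luminescence decrease equals reduced growth.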
Cycloheximide cs = counter-screen for Shiga toxin inhibitors: cycloheximide protein synthesis inhibition. 12% of 300,000 active. max response, %. AID 2314. cell reporter, cycloheximide protein synthesis inhibition counterscreen; in the data active = max response mostly above about 13%, no sharp cut-off; inactive = mostly below about 14%; note: read at 38.3 µM for the half of the compounds with a filed dose; 0% is about no effect
Shiga toxin inh = blocks Shiga toxin action in Vero cells | inhibition, % at 38.7 µM | 9.2% of 290,000 active | Vero cells, Shiga toxin protein synthesis inhibition reporter; in the data active = inhibition mostly above about 28%, no sharp cut-off; inactive = mostly below about 43%; note: 0% is about no effect
Pf growth 48h = inhibits P. falciparum growth in the first generation, 48 h | P. falciparum luciferase growth in erythrocytes, 48 h | AID 504832 | 5.9% of 310,000 active | Potency, µM (top dose mostly 28.7 µM), for the others: at the highest dose activity change, negative = inhibition, actives largely listed as inhibitors; note: potency is the fitted concentration of half-maximal effect; % is set by controls: 0 for no effect and ±100 for the full control effect
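Read-out is firefly luciferase luminescence from an integrated reporter in P. falciparum, so falling signal marks reduced parasite growth. Infected erythrocytes were at 2% hematocrit and 0.1% parasitemia (final) in Albumax-supplemented RPMI 1640.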
HCMV inh = blocks human cytomegalovirus replication; HFF cells, HCMV-luciferase reporter, 72 h; stronger effect = lower value; activity change, negative = inhibition, % at 57.5 µM; 4.5% of 410,000 active; in the data active = activity change below about -60%; inconclusive = no clear call, values can overlap the other calls; inactive = above about -39%; note: % is set by controls: 0 for no effect and ±100 for the full control effect
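After 16 h attachment at 37C, HFF cells received test compound and HCMV-luciferase (1 PFU/cell); reporter luminescence read 72 h later, data normalized against buffer-only and known inhibitor Salinomycin.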
Numbers without * were called inactive; i = inactive; u = inconclusive; x = not tested or not shown. Unless noted, calls come from the whole dose curve; as a rule, active = well fitted inhibition curve with a large enough effect; inconclusive = small, poorly fitted or top-dose-only effect, or another doubt; inactive = no such curve, though single readings can be large or run the other way.

SMILES	Pf growth 96h	Cycloheximide cs	Shiga toxin inh	Pf growth 48h	HCMV inh
COc1ccc(S(=O)(=O)N(CCO)c2ccccc2CN(C)CC=Cc2ccc(Cl)cc2)cc1	x	4	-4	x	x
O=C(NCc1ccc(Cl)cc1Cl)c1cccc(N2CCCS2(=O)=O)c1	x	x	x	x	-19
CCOc1ccc(NS(=O)(=O)c2csc(C(N)=O)c2)cc1	1%	1	9	1.9µM*	u
C#CCn1c(=NC(=O)c2ccc(S(=O)(=O)N3CCc4ccccc4C3)cc2)sc2cc(S(N)(=O)=O)ccc21	5.2µM*	-8	-17	u	x
COc1cc(C=C2CN(C)C(=O)C2=O)ccc1O	x	x	x	x	-2
COCCn1c(=N)c(C(=O)NCCc2ccc(OC)cc2)cc2c(=O)n3cccc(C)c3nc21	2.9µM*	-12	-10	2.1µM*	29
CC(O)c1nc2ccccc2n1CC(=O)N1CCN(c2ccccc2)CC1 (configuration not stated)	28%	-1	-12	9%	30
Cc1ccc(S(=O)(=O)n2nc(C)cc2C)cc1	x	-1	-13	-9%	-31
COC(=O)c1ccccc1NC(=O)c1ccc(-c2nc(COc3ccccc3)c(C)o2)cc1	x	x	x	x	-1
COc1cccc(N2CCN(C(=O)CCS(=O)(=O)c3ccc4c(c3)oc(=O)n4C)CC2)c1	5.2µM*	-4	5	u	0
CSc1ccccc1OCc1cc(C(=O)NCc2ccc(C)s2)no1	-19%	23*	41*	-9%	24
COc1cc(/C=N/O)ccc1OCc1ccc(Cl)cc1	19%	37*	70	245%	137
CC(=O)n1nc(-c2ccco2)nc1N	u	-1	-16	15%	11
Cc1ccc(-c2nnc3ccccc3c2C(=O)Nc2ccc(F)cc2)cc1	x	x	x	x	71
O=C(Nc1nc(-c2ccccc2)cs1)NC1CCCCC1	8%	34*	48*	5%	-13
O=C(Nc1ccc2oc(-c3ccccc3Cl)nc2c1)c1ncn[nH]1	x	43*	113*	102%	126
CN(CCCCOc1ccc(F)cc1)Cc1ccccc1	u	6	x	45%	4
C[C@H]1O[C@@H](n2cnc3c(N)ncnc32)C[C@@H]1OP(=O)(O)OP(=O)(O)OP(=O)(O)O	x	13	5	x	x
C/C(=N\O)c1ccc(N2C(=O)C3CC=C(Cl)CC3C2=O)cc1 (configuration not stated)	5.2µM*	37*	80*	i	106
C[C@@H]1CN([C@@H](C)CO)C(=O)CCCn2nncc2CO[C@@H]1CN(C)C(=O)Nc1ccccc1	x	x	x	x	16
OCCN1CCN(CCCN2c3ccccc3CCc3ccccc32)CC1	x	x	x	x	0
COc1ccc(/C=N/NC(=O)Cc2ccc(Cl)cc2)cc1OC	u	1	21	2%	33
Cc1ccc(S(=O)(=O)N2CCOCC2)cc1NC(=O)c1cc(-c2ccccn2)nc2ccccc12	u	-3	-2	9.3µM*	-70*
Cc1ccc2c(c1)c(-c1csc(N)n1)c(C)n2C	1%	6	10	x	10
O=C(Nc1ccc(F)cc1F)c1cc2n(n1)C(C(F)(F)F)C1CCCCC1N2 (configuration not stated)	-14%	30*	84*	16%	10
SMILES	Pf growth 96h	Cycloheximide cs	Shiga toxin inh	Pf growth 48h	HCMV inh
Cn1c(=NC(=O)c2ccc(S(=O)(=O)N3CCCc4ccccc43)cc2)sc2cc(F)ccc21	x	x	x	x	-33
O=C1C(Cc2ccccc2)Nc2ncnc(N3CCc4ccccc4C3)c2N1Cc1ccc(Br)cc1 (configuration not stated)	13µM*	x	x	10µM*	x
CCc1nc2c(sc3nc4c(cc32)COC(C)(C)C4)c(=O)n1CCN(CC)CC	-8%	-2	16	7%	71
CC(C)(C)c1ccc(Cn2c(Cc3ccccc3)nc3ccccc32)cc1	x	x	x	x	-35
O=[N+]([O-])c1ccc(Sc2ccccn2)nc1	8.3µM*	3	31	u	20
NC1CCCCC1N=Cc1c(O)n(CCc2ccc(F)cc2)c(=O)[nH]c1=O (configuration not stated)	4.7µM*	27	4	u	u
CN(Cc1cccc(F)c1)C(=O)c1ccc(S(=O)(=O)N2CCCCCC2)cc1	x	x	x	x	-16
NC(=O)C1(N2CCCCC2)CCN(C(=O)Nc2ccccc2C(F)(F)F)CC1	1.7µM*	-2	-7	5%	-18
O=C(c1ccc(S(=O)(=O)N2CCCCCC2)cc1)N1CCN(c2ccccc2F)CC1	x	x	x	x	-23
COC1=C(OC)C(=O)C(CCCCCCCCCCO)=C(C)C1=O	6µM*	-7	6	u	-18
CC1CCN(CCCNC(=O)c2cc3c(s2)-c2ccccc2OC3)CC1	46%	-7	12	-30%	-18
COC(=O)c1sc(S(=O)(=O)N2CC(C)OC(C)C2)c(C(=O)OC)c1C (configuration not stated)	u	x	x	u	13
Cc1ccc(OCC(=O)N/N=C/c2ccc([N+](=O)[O-])o2)cc1	u	12	-5	10µM*	u
COc1ccc(N(CC(=O)NCCSCc2ccco2)S(=O)(=O)c2ccccc2)cc1	9%	6	25	u	-21
O=C(C1CCCN(Cc2cccnc2)C1)N1CCCCC1 (configuration not stated)	u	22*	-13	-5%	-1
COc1ccc(S(=O)(=O)CCc2nnc(NC(=O)c3cccs3)s2)cc1	33%	-3	-8	2.3µM*	-21
Cc1ccc(CN2C(=O)C(Cc3ccccc3)Nc3ncnc(N4CCN(c5ccccc5)CC4)c32)cc1 (configuration not stated)	4.7µM*	x	x	1.9µM*	1
Cc1ccc(C(=O)Nc2ccccc2C(=O)O)cc1S(=O)(=O)N1CCCCCC1	x	x	x	x	-25
O=c1c2ccccc2n(Cc2cccc(Cl)c2)c(=O)n1CCc1ccccc1	x	x	x	x	18
CCCCCCCCCCCCC/C=C/C(O)C(COP(=O)(O)OCCN)NC(=O)CCCCCCCCCCCCCCCCC (configuration not stated)	x	-4	0	x	x
Cc1cc(C)cc(N=Cc2ccc([N+](=O)[O-])s2)c1	-17%	13	-3	0%	-1
O=C(O)c1ccc(Cn2cnc3sc4c(c3c2=O)CCCC4)cc1	2%	12	14	8%	3
CCOC(=O)C1=CC[C@@H](c2ccccc2Cl)N(S(=O)(=O)c2ccc(C)cc2)[C@H]1C(=O)OCC	u	x	x	13µM*	-19
CCSc1nnc(NC(=O)C(C)Sc2nc3ccccc3[nH]2)s1 (configuration not stated)	23%	1	18	4%	-103*
O=C(Nc1nnc(CCS(=O)(=O)c2ccc3ccccc3c2)s1)c1cccs1	17%	-2	-14	15%	-1
SMILES	Pf growth 96h	Cycloheximide cs	Shiga toxin inh	Pf growth 48h	HCMV inh
CC(C)C(=O)Nc1cccc(C(=O)Nc2nnc(C(C)C)s2)c1	-29%	42*	92*	356%	15
CN(c1ccccc1)S(=O)(=O)c1ccc2c(c1)oc(=O)n2C	8%	-3	x	12%	3
Nc1c(C(=O)c2ccccc2)oc2ccccc12	-8%	22*	28	x	37
O=C(NC1CCN(Cc2ccccc2)C1)c1cc(COc2ccc(F)cc2F)on1 (configuration not stated)	u	4	17	u	-102*
Nc1cc([N+](=O)[O-])cc2oc(-c3ccccc3)cc12	12%	53*	53*	129%	90
O=[N+]([O-])c1ccc(Sc2nnnn2-c2ccccc2)nc1	u	12	17	u	-88*
Cc1ccc(CNC(=O)Cn2c(-c3cccs3)cc3cc(Cl)ccc32)cc1	x	x	x	x	-16
Nc1nc2n(n1)C1(CCCCC1)C1=C(CCCC1)N2	10µM*	-1	-12	-1%	x
